Laboratory results reported in PubChem BioAssay (NCATS).
Results filed as inconclusive are left out. A call without a number means that no potency is given here. Values without a mark were called inactive. Active and inactive are the calls of the source. Calls come from the whole dose curve; as a rule, active = well fitted curve in the direction sought with a large enough effect; inconclusive = small, poorly fitted or top-dose-only effect, or another doubt; inactive = no such curve, though single readings can be large; an effect the other way counts as inactive or inconclusive. Where a SMILES comes first, the peptide text is derived from it. The star is where a group is joined. Cbz = O=C(OCc1ccccc1)*; CH2F = FC*

Experiments:
[1] = system: Zika virus NS2B-NS3 protease; experiment: Primary screen GU AMC qHTS for Zika virus inhibitors (AID 1347154); conditions: Zika NS2B-NS3 unlinked protease, AMC fluorogenic substrate; series mostly up to 54.1 µM; note: nearly all actives have a fitted effect of over 70% in size
Outline: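 Fluorogenic AMC-substrate cleavage by noncovalent NS2B-NS3 protease complex (25 nM, pH 8.0 Tris buffer with Tween 20) followed for 15 minutes at room temperature (~20% conversion). Percent inhibition from ex340/em450 signal change, fitted by 4-parameter Hill equation.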

[2] = Primary qHTS for small molecule stabilizers of the endoplasmic reticulum resident proteome: Secreted ER Calcium Modulated Protein (SERCaMP) assay (AID 1508630); conditions: SH-SY5Y GLuc-SERCaMP (Gaussia luciferase released on ER calcium loss) secretion, thapsigargin, luminescence; series mostly up to 38.4 µM
Outline: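 The SH-SY5Y reporter protocol was run at 3 concentrations up to 38.3 uM (primary) or 11 concentrations (follow-up): 16 h compound, 100 nM thapsigargin for 4 h, then extracellular luciferase luminescence.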

Compound	activity change, negative = inhibition [1]	activity change, negative = inhibition [2]	Potency [1]	Potency [2]
CCCCCCCC/C=C\C/C=C\C/C=C\CCCC(=O)O	-5.55% [at 6.83 µM]	18.3% [at 3.88 µM]		
CNc1ncnc2c1ncn2[C@H]1C[C@H](O)[C@@H](CO)O1			inactive	inactive
c1ccc(CN(CCN(Cc2ccccn2)Cc2ccccn2)Cc2ccccn2)nc1			inactive	inactive
C=C1Cc2c(Cl)cc3[nH]c4c5c3c2[C@@]2(O)[C@@H]1C[C@@H]2C(C)(C)O[C@H]5[C@@H]1CC[C@@]2(O)[C@@]35O[C@@H]3[C@@H](O)[C@@H](C(=O)O)O[C@H]5CC[C@]2(C)[C@@]41C			inactive	inactive
CC1CCC(C(C)C)C(P(=O)(c2ccccc2)c2ccccc2)C1 (stereo not drawn)			inactive	inactive
CCCCCC(=O)/C=C/C=C\CCCCCCCC(=O)O	0.325% [at 0.59 µM]	-7.64% [at 0.478 µM]		
CCCCCCCCCCCCC/C=C/[C@@H](O)[C@H](CO)NC(=O)CCCCCCCCCCCCCCC	22% [at 6.83 µM]	-18.7% [at 3.88 µM]		
C=CCn1c(=O)c2c(nc(-c3ccccc3)n2C)n(C)c1=O			inactive	inactive
CCCCCCCCCCCCCCC[C@@H](O)[C@H](CO)NC(C)=O	7.2% [at 6.83 µM]	-11.4% [at 3.88 µM]		
CC(C)n1cnc2c(NCc3ccccc3)nc(NCCO)nc21			inactive	inactive
Cc1[nH]c(/C=C2/C(=O)Nc3ccc(S(=O)(=O)Cc4c(Cl)cccc4Cl)cc32)c(C)c1C(=O)N1CCCC1CN1CCCC1 (stereo not drawn)			inactive	inactive
CC(N)COC(=O)C(CCCCN)NC(=O)Cc1c(-c2ccc3ccccc3c2)[nH]c2c1ccc1ccccc12 (stereo not drawn)			inactive	inactive
COC(=O)C[C@H](NC(=O)[C@H](C)NC(=O)[C@@H](NC(=O)OCc1ccccc1)C(C)C)C(=O)CF (Cbz-Val-Ala-Asp(OMe)-CH2F)			inactive	inactive
COC(=O)/C=C/c1ccc(C(=O)NCC(=O)N[C@@H](CCC(=O)OC)C(=O)N[C@@H](CC(C)C)C(N)=O)cc1			inactive	inactive
CC1=C(/C=C/C(C)=C\C=C\C(C)=C\C(=O)O)C(C)(C)CCC1			inactive	inactive
C[C@@]12CCC[C@H]1C1CC[C@H]3C[C@H](O)CC[C@]3(C)C1CC2 (stereo partly drawn)			inactive	inactive
CCCCCCCC/C=C\CCCCCCCC(=O)OCC(CO)OC(=O)CCCCCCC/C=C\CCCCCCCC (stereo not drawn)	-0.778% [at 6.83 µM]	17.1% [at 3.88 µM]		
Cc1ccccc1N1CCN(S(=O)(=O)CC23CCC(CC2NC(=O)C(N)CCS(C)(=O)=O)C3(C)C)CC1 (stereo not drawn)			inactive	inactive
CCCCCCCC(=O)OC[C@H](CO)OC(=O)CCCCCCC	4.76% [at 6.83 µM]	-8.21% [at 3.88 µM]		
COC(=O)C1=C(C)NC(C)=C(C(=O)NCCCN2CCC(c3ccccc3)(c3ccccc3)CC2)C1c1ccc([N+](=O)[O-])cc1 (stereo not drawn)			inactive	inactive
C[C@H](NC(=O)CNC(=O)[C@@H](NC(=O)[C@H](Cc1ccccc1)NC(=O)CNC(=O)CNC(=O)[C@@H](N)Cc1ccccc1)[C@@H](C)O)C(=O)N[C@@H](CCCN=C(N)N)C(=O)N[C@@H](CCCCN)C(=O)N[C@@H](CO)C(=O)N[C@@H](C)C(=O)N[C@@H](CCCN=C(N)N)C(=O)N[C@H](CN)CCCCN (HELM PEPTIDE1{F.G.G.F.T.G.A.R.K.S.A.R.[NCCCC[C@@H](CN)N[*:1]]}$$$$V2.0)	1.78% [at 6.83 µM]	-10.3% [at 3.88 µM]		
NC(C(=O)O)[C@H](O)C(=O)O (stereo partly drawn)			inactive	inactive
NCCCC[C@@H](N)C(=O)O			inactive	inactive
O=C(O)[C@H]1CCCN1			inactive	inactive
C[C@H](CCC(=O)NCCS(=O)(=O)O)C1CC[C@H]2C3CC[C@@H]4C[C@H](O)CC[C@]4(C)C3C[C@H](O)[C@]12C (stereo partly drawn)			inactive	inactive
CCCCC[C@H](O)/C=C/[C@H]1C(=O)C=C[C@@H]1C/C=C\CCCC(=O)O	15.7% [at 6.83 µM]	-10.1% [at 3.88 µM]		
C[C@H](N)CCCP(=O)(O)O			inactive	inactive
O=c1oc(-c2ccc(C(F)(F)F)cc2)nn1Cc1cc(Cl)ccc1O			inactive	inactive
N#CC(C#N)=C(N)/C(C#N)=C/c1ccc2[nH]ccc2c1			inactive	inactive
